Records with an inconclusive call do not appear. Some structures have more than one record in an assay (separate samples or runs), and their calls can disagree. Active and inactive are the calls of the source. How the source made its calls, unless noted: active means hit-call score of the fitted dose curve at least 0.9, where 1 is the maximum; inactive means score below 0.9.
Experiments:
[1] = read-out: Intercellular Adhesion Molecule 1 (ICAM1), ICAM1 (gene 3383); experiment: BSK_3C_ICAM1: BioMAP Diversity Plus: 3C Assay for Intercellular Adhesion Molecule 1 (ICAM1) Biomarker Activity (AID 2283003); conditions: primary human endothelial cells (HUVEC); actives raise or lower the signal
In short: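 ICAM-1 levels measured by ELISA after HUVEC cultures in the 3C system had been dosed for 24 h. Gain or loss of signal relative to DMSO was fitted in both directions.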

[2] = BSK_3C_Proliferation: Cell Proliferation Assessment in the BioMAP Diversity Plus: 3C Assay (AID 2283006); conditions: primary human endothelial cells (HUVEC);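 on AC50: potency may reflect either rise or fall in cell number versus DMSO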
In short: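 Read-out is total protein by SRB absorbance at 560 nm, taken as a proxy for relative cell number. Primary human umbilical vein endothelium cultured below confluence was dosed for 48 h, TCA-fixed and SRB-stained; curves were fitted bidirectionally versus DMSO.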

[3] = biological target: human RAR-related Orphan Receptor beta (RORb), RORB (gene 6096) (UniProt Q92753); experiment: ATG_RORb_TRANS: Attagene TRANS-FACTORIAL HepG2 Assay for human RAR-related Orphan Receptor beta (RORb) (AID 2283010; active means hit-call score of the fitted dose curve at least 0.9, where 1 is the maximum)
Chain of human RAR-related Orphan Receptor beta (RORb), RORB (gene 6096) (Q92753 whole entry, looked up, the tested form may be a part): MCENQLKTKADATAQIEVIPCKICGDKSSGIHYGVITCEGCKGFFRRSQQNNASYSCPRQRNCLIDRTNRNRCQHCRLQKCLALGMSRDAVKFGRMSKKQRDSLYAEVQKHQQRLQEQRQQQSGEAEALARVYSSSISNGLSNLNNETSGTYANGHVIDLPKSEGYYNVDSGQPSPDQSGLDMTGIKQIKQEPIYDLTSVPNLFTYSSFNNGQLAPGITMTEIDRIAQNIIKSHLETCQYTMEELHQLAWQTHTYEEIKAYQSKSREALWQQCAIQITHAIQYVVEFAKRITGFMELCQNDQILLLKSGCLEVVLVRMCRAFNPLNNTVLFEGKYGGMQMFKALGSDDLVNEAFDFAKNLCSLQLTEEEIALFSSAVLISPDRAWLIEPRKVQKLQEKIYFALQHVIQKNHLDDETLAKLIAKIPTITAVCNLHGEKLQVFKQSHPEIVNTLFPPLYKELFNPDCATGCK
In short: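 Readout is reporter-gene mRNA induction, detected as fluorescence after RT-PCR and capillary electrophoresis, fitted for gain of signal against DMSO controls. Transiently transfected HepG2 liver cells carrying GAL4-UAS reporter constructs were treated for 24 hours.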

[4] = biological target: human RAR-related Orphan Receptor gamma (RORg), RORC (gene 6097) (UniProt P51449); experiment: ATG_RORg_TRANS: Attagene TRANS-FACTORIAL HepG2 Assay for human RAR-related Orphan Receptor gamma (RORg) (AID 2283011; active means hit-call score of the fitted dose curve at least 0.9, where 1 is the maximum)
Chain of human RAR-related Orphan Receptor gamma (RORg), RORC (gene 6097) (P51449 whole entry, looked up, the tested form may be a part): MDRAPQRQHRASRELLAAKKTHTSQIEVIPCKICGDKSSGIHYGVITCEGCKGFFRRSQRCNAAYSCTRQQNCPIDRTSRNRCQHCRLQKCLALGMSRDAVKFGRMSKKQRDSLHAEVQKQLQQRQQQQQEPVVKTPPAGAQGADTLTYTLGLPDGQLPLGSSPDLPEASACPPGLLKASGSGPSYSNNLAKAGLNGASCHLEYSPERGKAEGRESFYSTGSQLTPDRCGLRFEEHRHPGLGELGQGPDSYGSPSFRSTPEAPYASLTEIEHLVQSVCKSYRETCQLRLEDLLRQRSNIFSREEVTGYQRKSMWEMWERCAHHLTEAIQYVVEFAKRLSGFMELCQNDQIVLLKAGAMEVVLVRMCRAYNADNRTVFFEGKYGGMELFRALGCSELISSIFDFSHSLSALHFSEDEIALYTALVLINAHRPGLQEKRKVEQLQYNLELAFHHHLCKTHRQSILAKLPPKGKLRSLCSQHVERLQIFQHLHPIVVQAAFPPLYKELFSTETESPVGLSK
In short: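 Reporter transcripts from a transfected RORg-GAL4 chimera in HepG2 cells were quantified 24 h after dosing by RT-PCR, 6-FAM labelling, HpaI digestion and capillary electrophoresis; increases over DMSO baseline were fitted.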

[5] = biological target: human Thyroid Receptor alpha (THRa1), THRA (gene 7067) (UniProt P10827); experiment: ATG_THRa1_TRANS: Attagene TRANS-FACTORIAL HepG2 Assay for human Thyroid Receptor alpha (THRa1) (AID 2283014; active means hit-call score of the fitted dose curve at least 0.9, where 1 is the maximum)
Chain of human Thyroid Receptor alpha (THRa1), THRA (gene 7067) (P10827 whole entry, looked up, the tested form may be a part): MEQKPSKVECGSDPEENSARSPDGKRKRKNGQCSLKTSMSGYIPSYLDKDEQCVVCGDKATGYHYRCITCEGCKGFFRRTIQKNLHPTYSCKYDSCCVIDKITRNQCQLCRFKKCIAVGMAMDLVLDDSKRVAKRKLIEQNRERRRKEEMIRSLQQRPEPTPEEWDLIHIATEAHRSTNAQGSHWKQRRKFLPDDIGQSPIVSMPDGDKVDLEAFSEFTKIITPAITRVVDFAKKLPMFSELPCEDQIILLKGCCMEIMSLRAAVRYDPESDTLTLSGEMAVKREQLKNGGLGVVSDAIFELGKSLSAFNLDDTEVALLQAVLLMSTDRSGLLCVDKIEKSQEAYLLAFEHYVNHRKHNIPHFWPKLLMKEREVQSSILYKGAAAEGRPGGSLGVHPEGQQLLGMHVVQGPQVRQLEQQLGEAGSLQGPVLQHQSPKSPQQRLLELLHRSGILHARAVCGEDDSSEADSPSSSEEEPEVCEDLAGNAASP
In short: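 Transcripts from GAL4-UAS-driven reporters, measured after 24 h compound exposure by RT-PCR plus capillary electrophoresis of 6-FAM-labeled fragments, were fitted for gain of signal relative to DMSO. Cells: transiently transfected HepG2 expressing NR-Gal4 chimeras.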

[6] = read-out: E-selectin (Homo sapiens) (UniProt P16581); experiment: BSK_3C_Eselectin: BioMAP Diversity Plus: 3C Assay for Eselectin Biomarker Activity (AID 2283015); conditions: primary human endothelial cells (HUVEC); actives raise or lower the signal;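 further: cell surface E-selectin protein quantified by ELISA 24 h after dosing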
In short: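 E-selectin ELISA readout, fitted bidirectionally relative to DMSO, taken 24 h post-dosing in HUVEC cultures of the 3C system. Overt cytotoxicity tracked with sulforhodamine B staining of parallel wells.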

[7] = read-out: Interleukin-1 alpha (IL1a), IL1A (gene 3552); experiment: BSK_BE3C_IL1a: BioMAP Diversity Plus: BE3C Assay for Interleukin-1 alpha (IL1a) Biomarker Activity (AID 2283016); conditions: primary human bronchial epithelial cells; actives raise or lower the signal
In short: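 BE3C primary human bronchial epithelium; cpd 24 h; IL-1a by ELISA; bidirectional fit vs DMSO; parallel SRB (0.1% SRB, 10% TCA fix, 560 nm) for cytotoxicity.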

[8] = read-out: Monocyte Chemoattractant Protein-1 (MCP1), CCL2 (gene 6347); experiment: BSK_4H_MCP1: BioMAP Diversity Plus: 4H Assay for Monocyte Chemoattractant Protein-1 (MCP1) Biomarker Activity (AID 2283018); conditions: primary human endothelial cells (HUVEC); actives raise or lower the signal
In short: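 ELISA read-out of MCP-1 from human vascular endothelial primary cells taken at 24 hours after compound exposure. Activity was fitted in both directions relative to DMSO, which served as negative control.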

[9] = read-out: Human Leukocyte Antigen - DR isotype (HLADR), HLA-DRA (gene 3122); experiment: BSK_3C_HLADR: BioMAP Diversity Plus: 3C Assay for Human Leukocyte Antigen - DR isotype (HLADR) Biomarker Activity (AID 2283019); conditions: primary human endothelial cells (HUVEC); actives raise or lower the signal;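 further: ELISA of cell-surface HLA-DR on HUVEC 24 h after dosing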
In short: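 Bidirectional fitting against DMSO was applied to the HLA-DR ELISA signal from human umbilical vein endothelial cells, 24 h post-dose. Cytotoxicity came from parallel SRB total-protein staining; 3C proliferation was counted by SRB at 48 h.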

[10] = read-out: Monokine induced gamma interferon (MIG), CXCL9 (gene 4283); experiment: BSK_3C_MIG: BioMAP Diversity Plus: 3C Assay for Monokine induced gamma interferon (MIG) Biomarker Activity (AID 2283021); conditions: primary human endothelial cells (HUVEC); actives raise or lower the signal
In short: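 Read-out is ELISA detection of MIG on human umbilical vein endothelial cells, taken 24 h after dosing. Gain or loss of signal was scored relative to DMSO controls using bidirectional curve fitting.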

[11] = biological target: human Vitamin D Receptor (VDR), VDR (gene 7421) (UniProt P11473); experiment: ATG_VDR_TRANS: Attagene TRANS-FACTORIAL HepG2 Assay for human Vitamin D Receptor (VDR) (AID 2283022; active means hit-call score of the fitted dose curve at least 0.9, where 1 is the maximum)
Chain of human Vitamin D Receptor (VDR), VDR (gene 7421) (P11473 whole entry, looked up, the tested form may be a part): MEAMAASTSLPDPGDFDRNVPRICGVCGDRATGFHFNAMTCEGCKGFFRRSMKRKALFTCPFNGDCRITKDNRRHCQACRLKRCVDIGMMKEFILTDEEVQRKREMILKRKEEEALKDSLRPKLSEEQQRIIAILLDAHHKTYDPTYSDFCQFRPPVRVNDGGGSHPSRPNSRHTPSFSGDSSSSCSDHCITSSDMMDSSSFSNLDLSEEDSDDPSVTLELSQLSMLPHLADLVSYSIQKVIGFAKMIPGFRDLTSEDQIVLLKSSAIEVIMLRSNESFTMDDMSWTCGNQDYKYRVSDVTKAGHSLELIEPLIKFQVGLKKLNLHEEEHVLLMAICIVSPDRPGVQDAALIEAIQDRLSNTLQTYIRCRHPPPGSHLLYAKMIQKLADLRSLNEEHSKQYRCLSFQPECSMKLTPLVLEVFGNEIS
In short: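 Transactivation by an exogenous VDR-Gal4 chimera in transiently transfected HepG2 cells was measured as reporter transcript level 24 hours after chemical treatment. RT-PCR products were analysed by capillary electrophoresis and fitted in the positive direction relative to DMSO.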

[12] = biological target: Peroxisome proliferator-activated receptor gamma (Homo sapiens) (UniProt P37231); experiment: ATG_PPARg_TRANS: Attagene TRANS-FACTORIAL HepG2 Assay for human Peroxisome Proliferator-activated Receptor-gamma (PPARg) (AID 2283007; active means hit-call score of the fitted dose curve at least 0.9, where 1 is the maximum)
Chain of Peroxisome proliferator-activated receptor gamma (Homo sapiens) (P37231 whole entry, looked up, the tested form may be a part): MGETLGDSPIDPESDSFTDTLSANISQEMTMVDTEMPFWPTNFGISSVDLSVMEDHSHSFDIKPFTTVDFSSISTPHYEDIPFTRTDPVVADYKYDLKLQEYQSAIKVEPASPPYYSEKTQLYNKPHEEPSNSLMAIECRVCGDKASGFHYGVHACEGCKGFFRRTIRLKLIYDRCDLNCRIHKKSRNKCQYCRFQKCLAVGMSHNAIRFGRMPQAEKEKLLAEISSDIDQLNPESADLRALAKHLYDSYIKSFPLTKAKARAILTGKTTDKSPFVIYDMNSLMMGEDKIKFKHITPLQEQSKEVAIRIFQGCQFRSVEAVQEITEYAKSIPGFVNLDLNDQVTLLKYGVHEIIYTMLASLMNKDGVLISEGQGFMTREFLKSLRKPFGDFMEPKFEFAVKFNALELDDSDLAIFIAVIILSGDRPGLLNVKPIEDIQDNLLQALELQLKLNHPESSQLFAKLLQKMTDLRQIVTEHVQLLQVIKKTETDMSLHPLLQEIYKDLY
In short: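 After 24 h of chemical exposure, transfected HepG2 cells carrying PPARγ-Gal4 chimera reporter constructs are lysed for RNA. Reporter transcripts are measured by RT-PCR and capillary electrophoresis with fluorescent labelling, and gain of signal is fitted versus DMSO.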

[13] = biological target: Retinoic acid receptor RXR-alpha (Homo sapiens) (UniProt P19793); experiment: ATG_RXRa_TRANS: Attagene TRANS-FACTORIAL HepG2 Assay for human Retinoid X Receptor alpha (RXRa) (AID 2283012; active means hit-call score of the fitted dose curve at least 0.9, where 1 is the maximum)
Chain of Retinoic acid receptor RXR-alpha (Homo sapiens) (P19793 whole entry, looked up, the tested form may be a part): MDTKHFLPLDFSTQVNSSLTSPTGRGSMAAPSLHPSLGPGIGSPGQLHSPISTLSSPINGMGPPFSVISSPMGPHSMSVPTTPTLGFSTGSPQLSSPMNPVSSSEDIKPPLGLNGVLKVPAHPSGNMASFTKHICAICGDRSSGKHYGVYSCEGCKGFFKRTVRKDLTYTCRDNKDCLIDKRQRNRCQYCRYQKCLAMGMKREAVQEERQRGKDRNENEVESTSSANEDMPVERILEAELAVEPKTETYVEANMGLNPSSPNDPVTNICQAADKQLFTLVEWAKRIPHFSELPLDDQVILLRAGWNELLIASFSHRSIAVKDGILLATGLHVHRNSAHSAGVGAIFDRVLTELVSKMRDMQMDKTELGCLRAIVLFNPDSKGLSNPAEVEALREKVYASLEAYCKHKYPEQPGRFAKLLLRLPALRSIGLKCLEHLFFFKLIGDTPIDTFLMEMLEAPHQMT
In short: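 Transient transfection of human HepG2 with multiple GAL4-UAS reporter constructs; 24 h compound exposure; total RNA isolated, reverse-transcribed, PCR-amplified, 6-FAM labelled, HpaI-cut, resolved by capillary electrophoresis. Positive-direction fit versus DMSO.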

[14] = biological target: human Retinoid X Receptor beta (RXRb), RXRB (gene 6257) (UniProt P28702); experiment: ATG_RXRb_TRANS: Attagene TRANS-FACTORIAL HepG2 Assay for human Retinoid X Receptor beta (RXRb) (AID 2283013; active means hit-call score of the fitted dose curve at least 0.9, where 1 is the maximum)
Chain of human Retinoid X Receptor beta (RXRb), RXRB (gene 6257) (P28702 whole entry, looked up, the tested form may be a part): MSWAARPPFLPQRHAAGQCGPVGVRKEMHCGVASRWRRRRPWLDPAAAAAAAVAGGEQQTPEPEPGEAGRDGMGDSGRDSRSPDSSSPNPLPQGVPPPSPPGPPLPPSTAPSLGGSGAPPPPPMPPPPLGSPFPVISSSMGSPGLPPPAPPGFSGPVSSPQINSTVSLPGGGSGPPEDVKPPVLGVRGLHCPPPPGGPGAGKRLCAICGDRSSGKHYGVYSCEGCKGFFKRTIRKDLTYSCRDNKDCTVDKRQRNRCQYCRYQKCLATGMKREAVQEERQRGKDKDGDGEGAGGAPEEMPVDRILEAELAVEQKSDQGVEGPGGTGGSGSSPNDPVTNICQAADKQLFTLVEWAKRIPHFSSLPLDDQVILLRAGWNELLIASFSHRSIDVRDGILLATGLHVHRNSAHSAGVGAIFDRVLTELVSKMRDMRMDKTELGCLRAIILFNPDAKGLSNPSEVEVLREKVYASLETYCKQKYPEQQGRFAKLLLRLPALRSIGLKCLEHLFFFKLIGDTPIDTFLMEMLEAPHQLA
In short: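 Transfect HepG2 with GAL4-UAS multi-reporter constructs (chimeric NR-Gal4, TRANS format); dose compound 24 h; isolate RNA, RT-PCR, FAM primer extension, HpaI digest; quantify by capillary electrophoresis; positive direction vs DMSO.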

[15] = read-out: Monocyte Chemoattractant Protein-1 (MCP1), CCL2 (gene 6347); experiment: BSK_3C_MCP1: BioMAP Diversity Plus: 3C Assay for Monocyte Chemoattractant Protein-1 (MCP1) Biomarker Activity (AID 2283017); conditions: primary human endothelial cells (HUVEC); actives raise or lower the signal
In short: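 MCP-1 was measured by ELISA 24 h after dosing in primary HUVEC 3C cultures and fitted in both directions relative to DMSO; cytotoxicity was checked by SRB total-protein staining in parallel wells.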

[16] = biological target: Nuclear receptor subfamily 1 group I member 2 (Homo sapiens) (UniProt O75469); experiment: ATG_PXR_TRANS: Attagene TRANS-FACTORIAL HepG2 Assay for human Pregnane X Receptor (PXR) (AID 2283008; active means hit-call score of the fitted dose curve at least 0.9, where 1 is the maximum)
Chain of Nuclear receptor subfamily 1 group I member 2 (Homo sapiens) (O75469 whole entry, looked up, the tested form may be a part): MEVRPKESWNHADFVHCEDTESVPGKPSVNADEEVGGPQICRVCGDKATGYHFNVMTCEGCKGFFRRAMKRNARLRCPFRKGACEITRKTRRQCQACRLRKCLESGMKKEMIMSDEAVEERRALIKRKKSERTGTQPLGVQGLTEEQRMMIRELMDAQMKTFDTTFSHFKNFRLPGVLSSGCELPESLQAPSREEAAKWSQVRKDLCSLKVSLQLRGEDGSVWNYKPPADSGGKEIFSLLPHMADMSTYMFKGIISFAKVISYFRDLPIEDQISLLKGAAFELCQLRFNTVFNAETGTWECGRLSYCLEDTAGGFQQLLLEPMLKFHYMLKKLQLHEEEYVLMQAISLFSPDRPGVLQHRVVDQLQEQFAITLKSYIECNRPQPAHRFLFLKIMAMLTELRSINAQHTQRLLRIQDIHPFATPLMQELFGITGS
In short: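 HepG2 cells transiently transfected with multiple reporter units, here a PXR-GAL4 chimera driving a GAL4-UAS reporter; 24 h compound exposure. Reporter mRNA measured by RT-PCR, FAM labelling and capillary electrophoresis; gain of signal fitted against DMSO baseline.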

[17] = read-out: Interleukin-8 (IL8), CXCL8 (gene 3576); experiment: BSK_3C_IL8: BioMAP Diversity Plus: 3C Assay for Interleukin-8 (IL8) Biomarker Activity (AID 2283020); conditions: primary human endothelial cells (HUVEC); actives raise or lower the signal
In short: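 ELISA read-out of IL-8 from human umbilical vein endothelium, measured 24 h after chemical dosing. Activity is expressed relative to DMSO negative control, with both increases and decreases fitted.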

[18] = biological target: human Retinoic Acid Receptor gamma (RARg), RARG (gene 5916) (UniProt P13631); experiment: ATG_RARg_TRANS: Attagene TRANS-FACTORIAL HepG2 Assay for human Retinoic Acid Receptor gamma (RARg) (AID 2283009; active means hit-call score of the fitted dose curve at least 0.9, where 1 is the maximum)
Chain of human Retinoic Acid Receptor gamma (RARg), RARG (gene 5916) (P13631 whole entry, looked up): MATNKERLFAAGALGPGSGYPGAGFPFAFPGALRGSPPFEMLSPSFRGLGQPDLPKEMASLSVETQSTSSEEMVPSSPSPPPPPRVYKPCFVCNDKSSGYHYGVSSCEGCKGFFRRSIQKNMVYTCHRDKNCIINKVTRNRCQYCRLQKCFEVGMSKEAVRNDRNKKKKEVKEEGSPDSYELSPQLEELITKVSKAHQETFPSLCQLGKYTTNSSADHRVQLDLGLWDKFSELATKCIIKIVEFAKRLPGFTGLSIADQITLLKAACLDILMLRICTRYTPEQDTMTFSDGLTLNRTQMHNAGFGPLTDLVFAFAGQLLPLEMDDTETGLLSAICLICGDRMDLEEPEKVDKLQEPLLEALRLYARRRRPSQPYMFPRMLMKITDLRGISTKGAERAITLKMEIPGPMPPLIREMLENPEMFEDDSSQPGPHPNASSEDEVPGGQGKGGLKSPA
In short: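 Transient transfection of HepG2 with multi-reporter constructs, then 24 h chemical treatment. Total RNA isolated, reverse-transcribed, PCR-amplified, fluorescently labelled and resolved by capillary electrophoresis; activity scored as mRNA induction versus DMSO.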

Measured: AC50

Chain of E-selectin (Homo sapiens) (P16581 whole entry, looked up): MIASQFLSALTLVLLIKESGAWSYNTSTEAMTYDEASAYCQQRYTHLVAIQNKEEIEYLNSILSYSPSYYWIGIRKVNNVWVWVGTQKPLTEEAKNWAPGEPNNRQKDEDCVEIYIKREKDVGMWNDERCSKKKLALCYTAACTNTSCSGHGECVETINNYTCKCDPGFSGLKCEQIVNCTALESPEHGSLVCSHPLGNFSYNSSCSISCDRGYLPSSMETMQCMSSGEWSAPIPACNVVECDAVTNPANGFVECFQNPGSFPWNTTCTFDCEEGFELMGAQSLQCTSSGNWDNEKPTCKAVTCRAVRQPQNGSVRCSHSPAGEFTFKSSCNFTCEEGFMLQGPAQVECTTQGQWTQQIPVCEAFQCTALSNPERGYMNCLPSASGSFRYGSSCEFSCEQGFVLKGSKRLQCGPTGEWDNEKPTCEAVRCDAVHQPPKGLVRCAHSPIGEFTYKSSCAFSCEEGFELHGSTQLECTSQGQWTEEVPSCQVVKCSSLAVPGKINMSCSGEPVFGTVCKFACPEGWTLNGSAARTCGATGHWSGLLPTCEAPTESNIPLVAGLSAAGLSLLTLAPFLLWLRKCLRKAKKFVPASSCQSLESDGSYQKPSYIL

CCCCCOC(C)=O
active: [2] 20.8 µM
not listed: [12] | [13] | [14] | [15] | [16] | [17] | [18]
inactive: all other assays above

CCCc1ccccc1
not listed: [1] | [3] | [4] | [9] | [16] | [17] | [18]
inactive: all other assays above

CCOc1ccc2[nH]cc(C(=O)NCc3ccccc3)c(=O)c2n1
active: [16] 13 µM
not listed: [1] | [3] | [4] | [9] | [18]
inactive: all other assays above

CC[C@H](C)C(=O)O[C@H]1C[C@H](O)C=C2C=C[C@H](C)[C@H](CC[C@@H](O)C[C@@H](O)CC(=O)O)[C@H]21
inactive: [2] | [18] | [4] | [14] | [5] | [6] | [7] | [8] | [10] | [11]

CNC(C)=O
inactive: [1] | [2] | [14] | [5] | [6] | [7] | [15] | [8] | [10]

Nc1ccn([C@@H]2O[C@H](CO)[C@@H](O)[C@@H]2O)c(=O)n1
inactive: [1] | [18] | [14] | [6] | [7] | [15] | [8] | [10] | [11]
active: [2] 0.519 µM

NC(=O)NN=Cc1ccc([N+](=O)[O-])o1
inactive: [2] | [12] | [4] | [6] | [7] | [8] | [9] | [10] | [11]

C=CN1CCCC1=O
inactive: [1] | [2] | [13] | [6] | [7] | [15] | [8] | [10]

OC(Cn1cncn1)(Cn1cncn1)c1ccc(F)cc1F
not listed: [1] | [3] | [4] | [12] | [13] | [18]
inactive: all other assays above

CC(C)CC(C)O (configuration not stated)
inactive: [1] | [2] | [6] | [7] | [8] | [9] | [10]

CCOC(N)=O
inactive: [1] | [2] | [3] | [4] | [13] | [6] | [7] | [8] | [9] | [10]

OC[C@H]1O[C@@H]2O[C@H]3[C@H](O)[C@@H](O)[C@@H](O[C@H]4[C@H](O)[C@@H](O)[C@@H](O[C@H]5[C@H](O)[C@@H](O)[C@@H](O[C@H]6[C@H](O)[C@@H](O)[C@@H](O[C@H]7[C@H](O)[C@@H](O)[C@@H](O[C@H]1[C@H](O)[C@H]2O)O[C@@H]7CO)O[C@@H]6CO)O[C@@H]5CO)O[C@@H]4CO)O[C@@H]3CO
inactive: [2] | [18] | [3] | [14] | [6] | [7] | [15] | [8] | [10] | [11]

CCCCCCOC(=O)CC(CC(=O)OCCCCCC)(OC(=O)CCC)C(=O)OCCCCCC
not listed: [1] | [5] | [9] | [14] | [15] | [18]
inactive: all other assays above

From PubChem BioAssay (EPA / NIEHS)
